Screening data: PubChem, NMMLSC
Compounds with a hit are over-represented: about 0.92% of the library has one in this group of screens.
RPL19A TOR yeast – RPL19A-GFP expression modulators in yeast, primary screen, cell-based, S. cerevisiae, multiplex flow cytometry, MLPCN; percent response vs DMSO, % at 10 µM; 0.3% of 330,000 active; AID 2025, 2009; S. cerevisiae RPL19A-GFP strain, 3 h; hits give low values;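 active means percent response vs DMSO below 50%; inconclusive means fewer than 70 events counted for the yeast strain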;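 further: median channel GFP fluorescence of the barcoded RPL19A-GFP strain; ratio of sample median GFP to plate DMSO average so 100% = DMSO; lower means less RPL19A-GFP as with rapamycin TOR inhibition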
MEP2-GFP yeast – modulators of MEP2-GFP levels in yeast, primary screen, S. cerevisiae, multiplex flow cytometry, MLPCN library | S. cerevisiae MEP2-GFP strain, 3 h; 100% = DMSO control level | GFP response vs DMSO, % at 10 µM | 0.51% of 330,000 active | AID 2016, 2009;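 active means GFP response versus DMSO above a set limit, roughly screen mean plus 3 SD, cut at about 180% in these data; inconclusive means fewer than 70 cells counted for a yeast strain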;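 further: median GFP fluorescence of the barcode-gated MEP2-GFP cells per well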
CIT2 TOR yeast – modulators of CIT2-GFP expression in yeast, primary screen, S. cerevisiae, GFP fusion, multiplex flow cytometry, MLPCN library; S. cerevisiae CIT2-GFP strain, 3 h; 100 means same as DMSO wells; GFP response vs DMSO, % at 10 µM; 0.065% of 320,000 active; AID 2029, 2009;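 active means GFP response relative to DMSO above a set limit, near the screen mean plus 3 SD, cut at about 150% in these data; inconclusive means Fewer than 70 cells measured for a yeast strain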;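 further: ratio of well median GFP fluorescence to mean of DMSO wells on the plate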
AGP1-GFP MLPCN – modulators of AGP1-GFP expression in yeast TOR pathway, primary screen, cell-based, multiplex flow cytometry, S. cerevisiae, MLPCN library; GFP response vs DMSO, % at 10 µM; AID 2066, 2009; 3 h; GFP as percent of DMSO wells; 0.02% of 320,000 active;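 active means GFP response relative to DMSO above a set limit, near screen average plus 3 SD, cut at about 150% in these data; inconclusive means fewer than 70 cells counted for the yeast strain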;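 further: median GFP channel fluorescence of the gated AGP1 strain per well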
LAP4 TOR yeast – modulators of LAP4-GFP expression in yeast, primary screen, S. cerevisiae, multiplex flow cytometry, MLPCN library | 3 h; median GFP as percent of DMSO wells | GFP response vs DMSO, % at 10 µM | 0.34% of 320,000 active | AID 2023, 2009;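 active means GFP response vs DMSO above a set limit, about the screen mean plus 3 SD, cut at about 150% in these data; inconclusive means under 70 cell events counted for the yeast strain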
Starred values were filed as active, the others as inactive; ? = inconclusive; nt = not tested or not shown; + = active, no number; [ ] = dose if it differs, or a comment.

SMILES	RPL19A TOR yeast	MEP2-GFP yeast	CIT2 TOR yeast	AGP1-GFP MLPCN	LAP4 TOR yeast
COc1ccccc1/C=N\Nc1ccccc1[N+](=O)[O-]	39*[may fluoresce violet]	299*[may fluoresce violet]	nt	nt	nt
N#Cc1ccc(CN2CCN(C(=O)CCNS(=O)(=O)c3ccc(F)c(Cl)c3)CC2)cc1	99	101	96	99	100
CC1(C)CNC(=O)CC(C)(C)N1	91	186*[may fluoresce violet]	?	13	89
COc1ccc(C(=O)NCC(=O)N2CCCC(C(F)(F)F)C2)cc1OC (stereo unspecified)	101	103	103	103	107
Cc1ccc(/C=C2\C(=O)ON=C2c2ccccc2)o1	96	102	60	71	105
O=C(CCn1cccn1)Nc1ccc2c(c1)OCO2	111	122	113	107	108
O=C(NCCc1ccccc1)c1ccc2c(c1)S(=O)(=O)c1cc(Cl)ccc1C2=O	101	101	97	102	106
Cc1cccc(C(=O)N=c2c(C#N)cc3c(=O)n4cccc(C)c4nc3n2Cc2ccco2)c1	17*[may fluoresce violet]	294*[may fluoresce violet]	?	?	83
C=CCOc1ccc(/C=C/C(=O)OCC(=O)NCCCc2ccccc2)cc1	97	114	95	103	101
CCOC(=O)c1cnn(-c2nc(SC)nc3sc4c(c23)CCCC4)c1N	72	187*[may fluoresce violet]	?	nt	100
CC(C)C(=O)C1=Cc2cc([N+](=O)[O-])ccc2OC1N1CCOCC1 (stereo unspecified)	102	104	100	86	98
COC(=O)C1=CN(Cc2ccc(OC)cc2)C=C(C(=O)OC)C1c1ccsc1	59	257*[may fluoresce violet]	?	28	99
CCOC(=O)CC1COCCN1C(=O)c1cc(COc2ccc(F)cc2Cl)on1 (stereo unspecified)	101	85	94	99	100
Cc1ccc(S(=O)(=O)Nc2cc(Cl)c(O)c3ncccc23)cc1	103	97	103	99	154*
COc1ccc(C(=O)NNC(=O)C(=O)NC2CCCCC2)cc1	102	104	108	105	102
COc1ccc(OCc2nnc(SCC(=O)Nc3ccc(C)cc3)o2)cc1	94	195*[may fluoresce violet]	?	20	92
CC(OC(=O)c1cccnc1Cl)C(=O)Nc1ccc(S(N)(=O)=O)cc1 (stereo unspecified)	97	90	94	96	92
O=S(=O)(c1cccc2nonc12)N1CCCCCC1	97	98	96	99	112
O=C(COC(=O)C1CCN(c2ccc(C(F)(F)F)cn2)CC1)Nc1cccc(F)c1	97	101	87	95	152*
Cc1cccc(N(Cc2ccccc2)C(=O)C2CCN(C(=O)c3ccccc3C)CC2)c1	97	96	92	100	93
O=C(N1CCCCC1)N1CCN(S(=O)(=O)c2ccccc2)CC1	101	106	102	102	99
CCOCC(=O)Nc1nnc(SCCOC)s1	15*[may fluoresce violet]	294*[may fluoresce violet]	?	?	107
CC(C)c1ccc(C2C3CSCC=C3C(C#N)=C(N)C2(C#N)C#N)cc1 (stereo unspecified)	96	98	98	103	170*
O=C1C=C(c2ccc3c(c2)OCCO3)C[C@@H](c2ccc(F)cc2)C1	95	95	91	91	103
C=C1CCN([C@H](C(=O)OCc2ccc(C)cc2)C(C)C)S(=O)(=O)c2ccccc21	94	95	91	85	106
SMILES	RPL19A TOR yeast	MEP2-GFP yeast	CIT2 TOR yeast	AGP1-GFP MLPCN	LAP4 TOR yeast
NNc1nc2c(-c3cccc(C(F)(F)F)c3)nnn2c2ccccc12	48*[may fluoresce violet]	400*[may fluoresce violet]	?	21	122
Cc1ccc(SCCCn2cncn2)cc1	45*[may fluoresce violet]	320*[may fluoresce violet]	?	21	86
CC(C)(C)C1=CC=C(C(C)(C)C)C(=O)C1=O	97	91	95	92	175*
Cc1nnc(SCCn2c(N3CCN(C)CC3)nc3c2c(=O)[nH]c(=O)n3C)s1	65	184*[may fluoresce violet]	?	20	95
Cc1ccc(-c2nn(-c3ccccc3)cc2CO)cc1	71	221*[may fluoresce violet]	?	15	88
COc1ccc(/C=C/C(=O)NC(=S)N2CCSCC2)cc1	275	+[may fluoresce green]	nt	257*[may fluoresce green]	+[may fluoresce green]
CC1(C)CCC[C@@]2(C)CC=C(C(=O)O)[C@@H]3C[C@]312	15*[may fluoresce violet]	480*[may fluoresce violet]	?	?	95
Cc1cc(C)cc(Oc2nc3ccccn3c(=O)c2/C=C(\C#N)C(=O)NC2CCS(=O)(=O)C2)c1 (stereo unspecified)	52	627*[may fluoresce violet]	?	?	95
CC(=O)NN1C(=O)/C(=C\c2ccc(Br)o2)SC1=S	102	136	122	96	107
O=C(c1ccccc1Br)N1N=C(c2ccccc2)CC1c1ccccc1F (stereo unspecified)	19*[may fluoresce violet]	790*[may fluoresce violet]	?	?	65
CN(C)N=C1c2cc(S(=O)(=O)N3CCOCC3)ccc2-c2ccc(S(=O)(=O)N3CCOCC3)cc21	47*[may fluoresce violet]	269*[may fluoresce violet]	?	?	87
COc1cc(NC(=O)C(C)Oc2ccccc2)c(OC)cc1NC(=O)c1ccccc1 (stereo unspecified)	100	100	91	92	97
COc1ccccc1CNC(=O)C1CCCCN1S(=O)(=O)c1ccccc1 (stereo unspecified)	101	96	96	95	89
Cc1ccccc1OCCC(=O)Nc1ccccc1C(=O)NC1CC1	97	97	94	103	99
O=C(CN(C1CCCCC1)S(=O)(=O)c1ccccc1)N1CCCC1	104	107	94	97	97
O=C(Cn1cnc2ccccc2c1=O)c1cccs1	93	97	98	93	94
O=C(COc1ccc(Br)cc1)Nc1ccc([N+](=O)[O-])cn1	60	250*[may fluoresce violet]	?	nt	97
CCc1nc2ccc(C(=O)N3CCN(c4ccc([N+](=O)[O-])cc4)CC3)cc2nc1CC	24*[may fluoresce violet]	122	?	?	82
Cc1nc(N2CCN(C)CC2)[nH]c(=O)c1Cc1cccc2ccccc12	104	103	100	108	106
